The panel holds about 83,000 compounds, 20% with a hit somewhere; the sample as a whole holds those more often.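 The test compound was applied at a single concentration to cells in 96-well plates for 48 hours, and percent growth was recorded.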 Unmarked numbers belong to inactive results. Activity calls are given as the source filed them.

The test system of this experiment is SK-OV-3 ovarian. The experiment in a line: NCI-60 one-dose screen, 48 h (100 = growth as untreated, 0 = no growth, -100 = all killed). The following applies: 10 µM unless noted. The procedure: Growth inhibition of the SK-OV-3 human tumor cell line is measured as a screen for anti-cancer activity. Cells are grown in 96 well plates and exposed to the test compound for 48 hours. Compounds are tested at a single concentration, which is 10^-5 M for most compounds. The reported endpoint is percent growth (GI% or GIPRCNT), where numbers from 0 - 100% represent growth inhibition, and numbers from -100% - 0 represent cell death. For example, a value of 40 represents 60% growth inhibition. A value of 0 means no net growth occurred over the course of the experiment. A value of -40 indicates 40% of cells at the beginning of the experiment died by the end of the experiment. A value of -100 means all cells are dead at the end of the experiment.
NCI-60 Human Tumor Cell Lines Screen was performed using the standard one-dose NCI protocol, which is described in more detail at https://dtp.cancer.gov/discovery_development/nci-60/default.htm.
Compounds with GIPRCNT values below 10 were considered active. Activity score was based on GIPRCNT using the following formula: […]
Score is 0 for GIPRCNT values of 100 or above, 50 for GIPRCNT values of 0, and 100 for GIPRCNT values of -100.
`C=C1C(=O)O[C@H]2[C@H]1CC/C(CNC(=O)Cc1c[nH]c3ccccc13)=C\CC[C@@]1(C)O[C@@H]21`: the growth is 106%. Under `Clc1ccc(-c2cc(-c3ccccc3)nc(N3CCN(CCCNc4ccnc5cc(Cl)ccc45)CC3)n2)cc1` stands 106%. Under `CS(=O)(=O)Nc1cc(-c2ccc3ncnc(Nc4ccc(F)c(Cl)c4)c3c2)ccc1Cl` stands 17.7%. Under `Brc1ccc(Nc2nc(Nc3cnc4ccccc4c3)c3[nH]cnc3n2)cc1` stands 68.2%; under `Cc1ccc(S(=O)(=O)OC[C@]23CCC(C)(C)C[C@H]2C2=CC[C@@H]4[C@@]5(C)CCCNC(C)(C)[C@@H]5CC[C@@]4(C)[C@]2(C)CC3)cc1`, 103%; under `O=C(c1cccc(N2CCOCC2)n1)c1c[nH]c2ccccc12`, 164%. As for `N#Cc1c(-c2ccccc2)nc2c(c(-c3ccccc3)nn2-c2ccccc2)c1-c1ccc(N2CCCCC2)cc1`, the growth was 104%.

With `COc1ccc(C2C3=C(COC3=O)N(CCO)c3cc4c(cc32)OCO4)cc1OC` (stereo not given), the growth was 84.1%. Regarding `C=CC(=O)Nc1cccc(Oc2nccc(Nc3nnc(-c4ccc(Br)cc4)s3)n2)c1`, the growth was 91%. The value for `CN(C)CCCn1c2c(c3cnccc3c1=O)C(=O)c1ccccc1-2` was 21.5%.

Take `Nc1nc(N)c2c(n1)NC(c1cccc(Nc3ccnc4cc(C(F)(F)F)ccc34)c1)CC(c1ccc3c(c1)OCO3)=N2` (stereo not given): the growth was 76.8%. Regarding `Cc1cccc(NC(=O)N/C(N)=N/c2nc3ccccc3s2)c1`, the growth was 35.2%. `O=C(/C=C/c1ccccc1)c1ccc(-n2cc(CN3CCN(c4cc5c(cc4F)c(=O)c(C(=O)O)cn5C4CC4)CC3)nn2)cc1`: the growth was 80%.

As for `Clc1ccc(-c2nc(C(Cl)Cl)nc3cc(-c4ccccc4)nn23)cc1`, the growth was 18.6%.

Regarding `Nc1nc2ccccc2c2c(=O)c3cc(Cl)ccc3sc12`, the growth was 79.8%. Turning to `O=CCCCOCc1ccccc1`, the growth was 99.9%.

On to `COc1ccc(/C=C2\c3cc(OC)c(OC)c(OC)c3CC[C@@H]2O)cc1F`, for which the growth is 22.4%. The value for `CCOC(=O)C1=C(CCl)N(C)C(=O)NC1c1ccc2c(c1)OCO2` (stereo not given) was 93.7%. As for `O=C(Cn1nc(-c2cccc3ccccc23)ccc1=O)NCc1cccc(Cl)c1`, the growth was 61.5% [50 µM]. As to `CCOC(=O)/C(=C(/C)NCC(C)C)c1cc(O)c(O)c2c(C)cc(=O)[nH]c12`, the growth was 84.4%.

With `CN1CCN(Cc2ccc(NC(=O)c3cncc(C#Cc4cnc(N)cc4C#N)c3)cc2C(F)(F)F)CC1`, the growth is -14.6% (active). Under `FC(F)(F)c1[nH]ncc1-c1nc2ccc3[nH]ncc3c2c2c1CCCC2` stands -3.29% (active).

`O=C(Nc1cc(Cl)ccc1O)c1ccccc1Nc1ccnc(C(F)(F)F)c1`: the growth was 49.9%.

For `Fc1ccc(/C=C/[C@@H]2C[C@@H](F)CCO2)cc1`, the growth was 102%. For `Cc1c2cnccc2c(C)c2c1c1cc(CO)ccc1n2C`, the growth was -43.1% (active).

Take `COC1C(O)CC(OC2CC(OC3CC(O[C@@H]4C(=O)c5c(cc6cc(OC7CC(OC8CC(O)C(O)C(C)O8)C(O)C(C)O7)c(C)c(O)c6c5O)CC4[C@H](OC)C(=O)O)OC(C)C3O)OC(C)C2O)OC1C` (stereo not given in full): the growth is 35.1%.

Consider `c1cc(OCCCCCOc2cccc(-c3nc4ccccc4[nH]3)c2)cc(-c2nc3ccccc3[nH]2)c1`, for which the growth is 23.9%. Take `C=CN(C(=O)N1CCN(c2cc3c(cc2F)c(=O)c(C(=O)O)cn3C2CC2)CC1)c1nc(-c2ccccc2)cs1`: the growth is 87.8%.

As for `c1ccc(-c2c(-c3ccccc3)[n+](Cc3ccc4ccccc4c3)cn2Cc2ccc3ccccc3c2)cc1`, the growth is -97.9% (active). For the compound `O=C(/C=C/c1ccccc1Cl)c1cccc(OCCCCOc2cccc(C(=O)/C=C/c3ccccc3Cl)c2)c1`, the growth was 100%. Under `COc1ccc(OC)c(Nc2nnc(-c3cc(OC)c(OC)c(OC)c3)o2)c1` stands 104%.

On to `CCN(CC)CCOc1ccc2ccc(=O)oc2c1`, for which the growth was 92.9%. For `CCOC(=O)c1cnn(CC(C)O)c1NC(=O)NCc1ccccc1C(F)(F)F` (stereo not given), the growth is 101%. The value for `CSc1ccc2c3c(n(C[C@H](O)CO)c(=O)c2c1)-c1ccccc1C3=O` was 81.6%; that for `COc1ccc(NC(=O)c2ccc(Nc3ncnc4c3cnn4-c3cccc(F)c3)cc2)cc1` was 111%; that for `Cc1ccc2c(c1)sc1nc(-c3c[nH]c4ccccc34)c(Nc3ccccc3)n12` was -4.12% (active).

With `COc1ccc(-c2cc(C(=O)N3N=C(c4ccc(N)cc4)CC3c3ccc(Cl)cc3)c3cc(OC)ccc3n2)cc1` (stereo not given), the growth was 89.7%. With `COc1ccc(C(=O)/C=C/c2ccccc2)cc1S(N)(=O)=O`, the growth was 116%. Under `O=C(NN1C(=O)CSC1c1cccc([N+](=O)[O-])c1)c1ccc(NC(=O)c2ccccn2)cc1` (stereo not given) stands 104%; under `CCOC(=O)CC[C@H](NC(=O)c1ccc(N(C)Cc2cnc3nc(N)nc(N)c3n2)c2ccccc12)C(=O)OCC`, 50.7%.

These data come from PubChem BioAssay (NCI).
